A selection: hits, their analogues and other compounds. The true share with any hit is near 5.2%.
Tau fluor cs: counter-screen for tau fibril formation inhibitors; tau K18 P301L Alexa594 fluorescence, heparin fibrillization; Potency, µM (top dose mostly 57.7 µM), without a hit: at the top dose activity change, negative = decrease; actives 0.93% (n = 280,000); also: potency is read from the fitted curve at half-maximal effect; nearly all actives have a fitted effect of over 55% in size
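Human K18 P301L tau (15 uM unlabeled plus 0.24 uM Alexa 594-labeled, final) in 100 mM sodium acetate pH 7 was mixed with compound and 20 uM heparin and incubated 6 hr at 37 C.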
Sfp PPTase inh: inhibitors of Bacillus subtilis Sfp phosphopantetheinyl transferase; Q9F4F7; Biochemical Sfp PPTase activity, qHTS; Potency, µM, inactives show largest response in the series, negative = inhibition, actives largely listed as inhibitors; actives 3.5% (n = 310,000);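 also: the enzyme is Sfp with the accession as filed and its product quenches rhodamine fluorescence; potency is read from the fitted curve at half-maximal effect; 0% = enzyme reaction without inhibitor and -100% = no enzyme wells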
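Reaction rates are the 30-min fluorescence difference (ex 525, em 598 nm) in wells containing 15 nM Sfp, 5 uM rhodamine-CoA and 12.5 uM BHQ-2-YbbR at pH 7.6 with 10 mM MgCl2.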
Tau ThT inhib: tau fibrillization inhibition (ThT binding); actives 2.1% (n = 270,000); P10636; AID 1460; Potency, µM (titrated, usually from 57.4 µM), without a hit: top-dose activity, negative = inhibition, most hits filed as inhibitors; recombinant tau K18 P301L, heparin-induced fibrillization, ThT fluorescence; also: potency is read from the fitted curve at half-maximal effect; nearly all actives have a fitted effect of over 55% in size
Target sequence (P10636 561-689 P618L limits assumed): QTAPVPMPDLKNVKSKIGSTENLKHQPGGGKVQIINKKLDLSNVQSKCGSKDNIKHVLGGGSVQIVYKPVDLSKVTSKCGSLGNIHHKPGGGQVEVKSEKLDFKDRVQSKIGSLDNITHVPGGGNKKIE
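ThT emission at 510 nm, taken 1 hr after adding 30 uM dye, quantifies aggregates formed when 20 uM heparin acts on human tau K18 P301L for 6 hr at 37 C.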
Tau FP inhib: inhibitors of human tau fibril formation. AID 1468. K18 P301L tau heparin fibrillization, Alexa594 FP, 6 h. Potency, µM (titrated, usually from 57.7 µM), inactives show at the highest dose activity, negative = inhibition, most hits filed as inhibitors. actives 0.39% (n = 280,000); also: potency is read from the fitted curve at half-maximal effect; nearly all actives have a fitted effect of over 55% in size
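Human tau K18 […] P301L fragment, 15 uM unlabeled plus 0.24 uM Alexa 594-labeled tau (final), with compound and 20 uM heparin in 100 mM sodium acetate pH 7; 6 hr at 37 C, then Alexa 594 FP read.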
Coupling enz: inhibits coupling enzyme system, counter-screen for aldolase hits; actives 0.67% (n = 290,000); coupling enzyme system counterscreen, AmpLite Red fluorescence; activity change, negative = inhibition, % at 58.2 µM, hits read low; AID 2472; in the data active = activity change below about -30%
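Counterscreen lacking aldolase: glyceraldehyde-3-phosphate coupling-enzyme reagent preincubated 10 min at RT with compound (at 57.5 uM final), then substrate/coupling system with AmpLite Red added; fluorescence read at 525/598 nm after 20 min RT.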
Numbers without * were called inactive; [ ] = dose if it differs, or a comment. Unless noted, calls follow the shape of the dose curve; as a rule, active = well fitted curve in the direction sought with a large enough effect; inconclusive = small, poorly fitted or top-dose-only effect, or another doubt; inactive = no such curve, though single readings can be large; an effect the other way counts as inactive or inconclusive. Unless noted, % is scaled to controls: 0 for no effect and ±100 for the full control effect.

CCN1C(=O)[C@H]2[C@H]3[C@H](O)[C@H](O)C/C(=N/OC[C@@H](O)[C@H]4O[C@H]5OC(C)(C)O[C@H]5[C@@H]4O)[C@@H]3CC[C@@H]2C1=O was read as Tau fluor cs -15%[11.6 µM], Sfp PPTase inh 24%, Tau ThT inhib -13%[11.5 µM], Tau FP inhib -7%[11.6 µM] and Coupling enz -1.
`CCN1C(=O)/C(=C2/C=CC=CN2C)OC1=S` gave Tau fluor cs 0%, Sfp PPTase inh -17%, Tau ThT inhib -11%, Tau FP inhib -2% and Coupling enz 1.
Screening CCOC(=O)/C(C#N)=C1\CCCN1CC(N)=S returned Tau fluor cs 2%, Sfp PPTase inh 35µM*, Tau ThT inhib inconclusive, Tau FP inhib -10% and Coupling enz 1.
For NS(=O)(=O)c1ccc(N=Nc2c[nH]c(=O)c(O)c2)cc1 the results were Tau fluor cs inconclusive, Sfp PPTase inh 45µM*, Tau ThT inhib 2.5µM*, Tau FP inhib inconclusive and Coupling enz -38*.
O=c1[nH]c2ccc(NCc3ccccc3OCc3ccc(Cl)cc3)cc2[nH]1 was read as Sfp PPTase inh -28% and Coupling enz 0.
For Cc1ccc(C(=O)Nc2ccc3c(c2)N(C)C(=O)c2ccccc2S3)cc1 the results were Tau fluor cs inconclusive, Tau ThT inhib 0% and Tau FP inhib inconclusive.
Cc1nc2cc(-c3ccccc3)nn2c(C)c1CCC(=O)NCc1cccc(Cl)c1 was read as Tau fluor cs -7%, Tau ThT inhib 5% and Tau FP inhib -6%.
`O=C(/C=C/c1ccc(-c2ccccc2[N+](=O)[O-])o1)c1ccc(Br)cc1` gave Tau fluor cs inconclusive, Sfp PPTase inh -1%, Tau ThT inhib 7.9µM*, Tau FP inhib -5% and Coupling enz -14.
For CCC(=O)OCC(=O)[C@@]1(OC(=O)CC)[C@H](C)C[C@@H]2[C@H]3CCC4=CC(=O)C=C[C@]4(C)[C@]3(Cl)[C@@H](O)C[C@@]21C the results were Sfp PPTase inh 30% and Coupling enz -3.
N#C/C(=C/c1ccc(O)c(O)c1)C(=O)OC/C=C/c1ccccc1 was read as Tau fluor cs 11µM*[quencher], Sfp PPTase inh 20%, Tau ThT inhib 11µM* and Tau FP inhib inconclusive.
Screening COc1cccc(N2CCN(C(=O)c3cc4c(=O)n(Cc5ccccc5)ccc4nc3C)CC2)c1 returned Tau fluor cs 1%, Sfp PPTase inh -11%, Tau ThT inhib -10%, Tau FP inhib 8% and Coupling enz 1.
For Cc1ccc2nc(NC(=O)c3cc(-c4ccco4)nc4ccccc34)sc2c1 the results were Tau fluor cs -30%, Sfp PPTase inh -2%, Tau ThT inhib inconclusive, Tau FP inhib -3% and Coupling enz 2.
`CCOc1ccc(/C=C2/SC(=S)N(C(C(=O)O)c3ccccc3)C2=O)cc1OCC` (stereo not given) gave Tau fluor cs -35%, Sfp PPTase inh 56µM*, Tau ThT inhib 16µM*, Tau FP inhib inconclusive and Coupling enz 0.
Screening CC(=O)Nc1ccc(S(=O)(=O)NC2=C(N3CCN(C)CC3)C(=O)c3ccccc3C2=O)cc1 returned Sfp PPTase inh -10% and Coupling enz -52*.
Screening COCc1cc(O)c(O)c(O)c1-c1c(COC)cc(O)c(O)c1O returned Tau fluor cs inconclusive, Sfp PPTase inh 7.9µM*, Tau ThT inhib 3.2µM*, Tau FP inhib 6.3µM* and Coupling enz -49*.
`CCOC(=O)CCN1C(=O)[C@@H]2[C@H]3C(=CC[C@H]2C1=O)C(=O)[C@H]1O[C@H]1[C@H]3O` gave Tau fluor cs -24%[11.6 µM], Sfp PPTase inh -6%, Tau ThT inhib 4µM*, Tau FP inhib inconclusive and Coupling enz -1.
For CC(=O)Nc1ccc2c(c1)C(C)(C)C(C)N2C (stereo not given) the results were Tau fluor cs 28µM*[fluorescent], Sfp PPTase inh -1%, Tau ThT inhib inconclusive, Tau FP inhib inconclusive and Coupling enz 0.
O=C1N/C(=N/Nc2ccccc2)S/C1=C\c1ccccc1 was read as Tau fluor cs 1%, Sfp PPTase inh 25µM*, Tau ThT inhib inconclusive, Tau FP inhib 0% and Coupling enz 1.
Screening COc1ccc(Cn2c(CO)cnc2SCc2ccc(F)cc2)cc1 returned Tau fluor cs -5%, Tau ThT inhib -5% and Tau FP inhib -5%.

Screening results (PubChem BioAssay)
